According to PubChem BioAssay (NCI):
This is part of a sample that, as a whole, favours compounds with a hit. Of some 83,000 tested, about 20% had one in any assay.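 For each line, cells grew in 96-well plates with the test compound present at a single concentration for 48 hours.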 The source made the active and inactive calls. Rule for the calls: active = growth percent below 10; inactive = the rest.

How the values were obtained:
Experiment in all cases: NCI-60 one-dose screen, 48 h (100 = growth as untreated, 0 = no growth, -100 = all killed)
Conditions in all cases: 10 µM unless noted
SR leukemia = test system: SR leukemia
RPMI-8226 leukemia = test system: RPMI-8226 leukemia
OVCAR-8 ovarian = test system: OVCAR-8 ovarian
OVCAR-5 ovarian = test system: OVCAR-5 ovarian
OVCAR-4 ovarian = test system: OVCAR-4 ovarian
SK-OV-3 ovarian = test system: SK-OV-3 ovarian
IGROV1 ovarian = test system: IGROV1 ovarian
OVCAR-3 ovarian = test system: OVCAR-3 ovarian
HS 578T breast = test system: HS 578T breast
NCI/ADR-RES ovarian = test system: NCI/ADR-RES ovarian

Measured: growth

C=C1C(=O)O[C@H]2[C@H]1CC/C(COC(=O)c1ccc(Br)cc1)=C\CC[C@@]1(C)O[C@@H]21
active: SR leukemia -27.5% | RPMI-8226 leukemia -44.5% | OVCAR-8 ovarian -36.6% | OVCAR-5 ovarian 1.16% | OVCAR-4 ovarian -14.3% | IGROV1 ovarian -57.6% | OVCAR-3 ovarian -81.2%
inactive: SK-OV-3 ovarian 111% | HS 578T breast 17.8% | NCI/ADR-RES ovarian 24.7%

CCc1c(C)c2cc3nc(NCc4ccccc4)oc3c(C)c2oc1=O
inactive: SR leukemia 73.5% | RPMI-8226 leukemia 71.6% | OVCAR-8 ovarian 62.5% | OVCAR-5 ovarian 89.7% | OVCAR-4 ovarian 33.9% | SK-OV-3 ovarian 39.5% | IGROV1 ovarian 76.2% | OVCAR-3 ovarian 87% | HS 578T breast 67.1% | NCI/ADR-RES ovarian 51.2%

O=C(CSc1nnc(-c2ccccc2)o1)Nc1ccc(C(=O)/C=C/c2ccccc2)cc1
active: RPMI-8226 leukemia 2.35%
inactive: SR leukemia 28.8% | OVCAR-8 ovarian 60.1% | OVCAR-5 ovarian 102% | OVCAR-4 ovarian 30.9% | SK-OV-3 ovarian 108% | IGROV1 ovarian 38% | OVCAR-3 ovarian 41.8% | HS 578T breast 88.5% | NCI/ADR-RES ovarian 53.6%

Oc1ccc(O)c(-[n+]2ccccc2)c1
inactive: SR leukemia 93.7% | RPMI-8226 leukemia 99.7% | OVCAR-8 ovarian 99.5% | OVCAR-5 ovarian 108% | OVCAR-4 ovarian 108% | SK-OV-3 ovarian 98.7% | IGROV1 ovarian 107% | OVCAR-3 ovarian 109% | HS 578T breast 96% | NCI/ADR-RES ovarian 108%

CNCCCOc1c(Br)cc(CCNC(=O)/C(Cc2cc(Br)c(OC)c(Br)c2)=N/O)cc1Br
active: SR leukemia -57% | RPMI-8226 leukemia -30.7% | OVCAR-8 ovarian 2.04% | IGROV1 ovarian 6.03% | OVCAR-3 ovarian -25.4% | HS 578T breast -17.9% | NCI/ADR-RES ovarian 9.44%
inactive: OVCAR-5 ovarian 36.2% | OVCAR-4 ovarian 14.3% | SK-OV-3 ovarian 37.2%

CCOC(=O)CSc1nnc(-c2cc3c([nH]c4ccccc43)c(-c3cccc(O)c3)n2)n1-c1ccc(C)cc1
inactive: SR leukemia 13.7% | RPMI-8226 leukemia 76.1% | OVCAR-8 ovarian 16.7% | OVCAR-5 ovarian 96.4% | OVCAR-4 ovarian 72.6% | SK-OV-3 ovarian 105% | IGROV1 ovarian 28.3% | OVCAR-3 ovarian 31.1% | HS 578T breast 58.7% | NCI/ADR-RES ovarian 89.9%

Cc1cc(O[C@@H]2O[C@@H](C)[C@H](O)[C@@H](O)[C@H]2O)c2c3c(c(O[C@@H]4O[C@@H](C)[C@H](O)[C@@H](O)[C@H]4O)cc2c1)C(=O)c1c(O)cccc1C3=O
active: HS 578T breast -12.8%
inactive: SR leukemia 82.6% | RPMI-8226 leukemia 57.2% | OVCAR-8 ovarian 22.9% | OVCAR-5 ovarian 98.5% | OVCAR-4 ovarian 81.8% | SK-OV-3 ovarian 83.6% | IGROV1 ovarian 89.3% | OVCAR-3 ovarian 93.7% | NCI/ADR-RES ovarian 36.4%

CSc1nc(N)nc2c1ncn2C
inactive: SR leukemia 91.7% | RPMI-8226 leukemia 96.4% | OVCAR-8 ovarian 106% | OVCAR-5 ovarian 100% | OVCAR-4 ovarian 103% | SK-OV-3 ovarian 90.4% | IGROV1 ovarian 106% | OVCAR-3 ovarian 100% | HS 578T breast 106% | NCI/ADR-RES ovarian 98.8%

CCOC(=O)C1CSC(C)(C(=O)OCC)N1 (stereo not given)
inactive: SR leukemia 97.3% | RPMI-8226 leukemia 96.3% | OVCAR-8 ovarian 110% | OVCAR-5 ovarian 98.2% | OVCAR-4 ovarian 109% | SK-OV-3 ovarian 91.7% | IGROV1 ovarian 104% | OVCAR-3 ovarian 100% | HS 578T breast 112% | NCI/ADR-RES ovarian 101%

Cc1cc(C)c(O)c(C(=O)CC(Br)C(=O)O)c1 (stereo not given)
inactive: SR leukemia 78.3% | RPMI-8226 leukemia 35.8% | OVCAR-8 ovarian 105% | OVCAR-5 ovarian 106% | OVCAR-4 ovarian 106% | SK-OV-3 ovarian 103% | IGROV1 ovarian 106% | OVCAR-3 ovarian 108% | HS 578T breast 107% | NCI/ADR-RES ovarian 103%

COc1ccc(CCNC=O)cc1OC
inactive: SR leukemia 117% | RPMI-8226 leukemia 108% | OVCAR-8 ovarian 107% | OVCAR-5 ovarian 99.7% | OVCAR-4 ovarian 100% | SK-OV-3 ovarian 114% | IGROV1 ovarian 94% | OVCAR-3 ovarian 110% | HS 578T breast 105% | NCI/ADR-RES ovarian 97.4%

CC(C)CNCC(=O)Nc1ccc(Cc2ccc(NC(=O)CNCC(C)C)cc2)cc1
inactive: RPMI-8226 leukemia 32.8% | OVCAR-8 ovarian 62.1% | OVCAR-5 ovarian 72.8% | OVCAR-4 ovarian 71.6% | SK-OV-3 ovarian 84.1% | IGROV1 ovarian 47.2% | OVCAR-3 ovarian 74.5% | HS 578T breast 65.1% | NCI/ADR-RES ovarian 78.2%
active: SR leukemia 6.24%

CCCCOc1c(N)cc(Cl)cc1C(=O)OCCN(CC)CC
inactive: SR leukemia 79.5% | RPMI-8226 leukemia 100% | OVCAR-8 ovarian 90.8% | OVCAR-5 ovarian 113% | OVCAR-4 ovarian 118% | SK-OV-3 ovarian 94.5% | IGROV1 ovarian 107% | OVCAR-3 ovarian 108% | HS 578T breast 99.7% | NCI/ADR-RES ovarian 107%

c1ccc2nc(Cn3cc[n+](Cc4ccc5ccccc5n4)c3)ccc2c1
inactive: SR leukemia 47.8% | RPMI-8226 leukemia 29.6% | OVCAR-8 ovarian 76.2% | OVCAR-5 ovarian 86.9% | OVCAR-4 ovarian 33.7% | SK-OV-3 ovarian 86.9% | IGROV1 ovarian 68.3% | OVCAR-3 ovarian 52% | HS 578T breast 75.3% | NCI/ADR-RES ovarian 107%
